# Positions count from the first letter of the chain named.
# Assays:
# Experiment in all cases: yeast three-hybrid, YBZ-1, SC-Leu-His + 0.5 mM 3-AT, 4 days
# Details in all cases: tags: N-Gal4 AD-HA kept; label: inside an RPR1-promoter hybrid RNA with tandem MS2 sites; ssRNA
# [1] = biological target: PUM1 PUF domain R7-RMR (Homo sapiens, UniProt Q14671 828-1176, S1079R;N1080M;E1083R)
# Outline: (§1)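 The interaction score is the log change in how often each variant appears, from input to selection. Frequencies came from PCR-amplified, Illumina-sequenced repeat regions of Pumilio-1 PUF domain libraries grown in strain YBZ-1 (LexA–MS2 coat fusion, HIS3 reporter) alongside matching RNA elements. Input plates were SC-Leu and selection plates were SC-Leu-His + 0.5 mM 3-AT, each for four days, and the log2 calculation used a pseudocount of 1 where a variant was absent.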
# [2] = biological target: PUM1 PUF domain R7-RTC (Homo sapiens, UniProt Q14671 828-1176, S1079R;N1080T;E1083C)
# Outline: as §1
# [3] = biological target: PUM1 PUF domain R1-KQR (Homo sapiens, UniProt Q14671 828-1176, S863K;R864Q;Q867R)
# Outline: as §1
# [4] = biological target: PUM1 PUF domain R1-NFH (Homo sapiens, UniProt Q14671 828-1176, S863N;R864F;Q867H)
# Outline: as §1
# [5] = biological target: T1, PUM1 PUF domain R6-KWV (Homo sapiens, UniProt Q14671 828-1176, N1043K;Y1044W;Q1047V)
# T1 sequence: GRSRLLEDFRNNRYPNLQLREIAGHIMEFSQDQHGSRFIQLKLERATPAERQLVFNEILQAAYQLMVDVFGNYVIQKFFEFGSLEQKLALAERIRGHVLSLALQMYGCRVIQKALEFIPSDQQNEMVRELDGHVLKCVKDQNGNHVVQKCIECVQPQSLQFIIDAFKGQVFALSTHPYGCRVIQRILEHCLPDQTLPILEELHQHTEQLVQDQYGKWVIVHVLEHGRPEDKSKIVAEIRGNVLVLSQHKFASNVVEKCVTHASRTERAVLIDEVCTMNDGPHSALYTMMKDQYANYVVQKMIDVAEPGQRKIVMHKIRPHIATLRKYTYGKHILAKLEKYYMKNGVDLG
# Outline: as §1
# [6] = biological target: T2, PUM1 PUF domain R6-HFT (Homo sapiens, UniProt Q14671 828-1176, N1043H;Y1044F;Q1047T)
# T2 sequence: T1 sequence with K216H, W217F, V220T
# Outline: as §1
# [7] = biological target: PUM1 PUF domain R8-LHK (Homo sapiens, UniProt Q14671 828-1176, N1122L;Y1123H;Q1126K)
# Outline: as §1
# [8] = biological target: PUM1 PUF domain R5-FHG (Homo sapiens, UniProt Q14671 828-1176, C1007F;R1008H;Q1011G)
# Outline: as §1
sequence,measurement,setting,value
GGCUAGAACUAGUGGAUCCCCCGGCGCCCGGCGGCUCGAGCCCGGGUAAGUUUAAAUAGUCUGCAUGCCGCCGGGCGCCAUGCCUGCAGGUCGACUCUAGAAAACAUG,binding signal,[1],4.78 log2 enrichment (interaction score)
same,binding signal,[2],3.51 log2 enrichment (interaction score)
GGCUAGAACUAGUGGAUCCCCCGGCGCCCGGCGGCUCGAGCCCGGGUAAGUCUAAAUAGUCUGCAUGCCGCCGGGCGCCAUGCCUGCAGGUCGACUCUAGAAAACAUG,binding signal,[1],2.46 log2 enrichment (interaction score)
GGCUAGAACUAGUGGAUCCCCCGGCGCCCGGCGGCUCGAGCCCGGGUAAGUGUAAAUCGUCUGCAUGCCGCCGGGCGCCAUGCCUGCAGGUCGACUCUAGAAAACAUG,binding signal,[3],5.28 log2 enrichment (interaction score)
GGCUAGAACUAGUGGAUCCCCCGGCGCCCGGCGGCUCGAGCCCGGGUAAGUGUAAAUUGUCUGCAUGCCGCCGGGCGCCAUGCCUGCAGGUCGACUCUAGAAAACAUG,binding signal,[4],3.4 log2 enrichment (interaction score)
GGCUAGAACUAGUGGAUCCCCCGGCGCCCGGCGGCUCGAGCCCGGGUAAGUGUAAAUAGUCUGCAUGCCGCCGGGCGCCAUGCCUGCAGGUCGACUCUAGAAAACAUG,binding signal,[5],6.02 log2 enrichment (interaction score)
same,binding signal,[6],3.78 log2 enrichment (interaction score)
GGCUAGAACUAGUGGAUCCCCCGGCGCCCGGCGGCUCGAGCCCGGGUAAGCGUAAAUAGUCUGCAUGCCGCCGGGCGCCAUGCCUGCAGGUCGACUCUAGAAAACAUG,binding signal,[7],3.29 log2 enrichment (interaction score)
GGCUAGAACUAGUGGAUCCCCCGGCGCCCGGCGGCUCGAGCCCGGGUAAGUGUCAAUAGUCUGCAUGCCGCCGGGCGCCAUGCCUGCAGGUCGACUCUAGAAAACAUG,binding signal,[8],2.68 log2 enrichment (interaction score)
GGCUAGAACUAGUGGAUCCCCCGGCGCCCGGCGGCUCGAGCCCGGGUAAGUGUUAAUAGUCUGCAUGCCGCCGGGCGCCAUGCCUGCAGGUCGACUCUAGAAAACAUG,binding signal,[8],3.39 log2 enrichment (interaction score)
